Source: the antibiotic and cytotoxicity screens of Wong et al. (2023)
Out of some 39,000 compounds screened, about 500 (1.3%) were called active. The full list was thinned out, with actives kept by preference.

test system: S. aureus RN4220; experiment: growth inhibition call (relative growth <= 0.2); conditions: 50 µM

| SMILES | growth inhibition call |
| --- | --- |
| CCC(=O)Nc1ccc2ccccc2c1 | inactive |
| CCCCCCCCCCCCC[N+](C)(C)Cc1ccccc1 | active |
| C[C@H](CO)N1C[C@H](C)[C@H](CN(C)S(C)(=O)=O)Oc2ccc(NC(=O)Nc3ccc(F)cc3)cc2C1=O | inactive |
| C[C@H](CO)N1C[C@H](C)[C@@H](CN(C)C(=O)Nc2ccc(C(F)(F)F)cc2)OCCCC[C@H](C)Oc2ccc(NS(=O)(=O)c3cn(C)cn3)cc2C1=O | active |
| CC(C)NC(=O)N(C)C[C@@H]1OCCCC[C@@H](C)Oc2ccc(NS(C)(=O)=O)cc2C(=O)N([C@@H](C)CO)C[C@H]1C | inactive |
| C[C@H](CO)N1C[C@H](C)[C@@H](CN(C)S(=O)(=O)c2cn(C)cn2)Oc2ccc(NC(=O)Nc3ccc4c(c3)OCO4)cc2CC1=O | inactive |
| CNC[C@@H]1OCCCC[C@H](C)Oc2ccc(NC(=O)Nc3ccc(C(F)(F)F)cc3)cc2C(=O)N([C@H](C)CO)C[C@@H]1C | inactive |
| CC(C)NC(=O)N[C@@H]1CC[C@H](CCN)O[C@@H]1CO | inactive |
| C[C@H]1CN([C@@H](C)CO)C(=O)c2cc(NC(=O)CCCN(C)C)ccc2O[C@@H]1CN(C)C(=O)Nc1ccc(F)cc1 | inactive |
| C[C@H](CO)N1C[C@H](C)[C@@H](CN(C)Cc2ccc(C(=O)Nc3ccccc3N)cc2)Oc2c(NS(=O)(=O)c3cn(C)cn3)cccc2C1=O | inactive |
| O=C(Cn1cnnn1)NC1C(=O)N2C(C(=O)O)=C(CSc3nncs3)CSC12 (stereo not given) | active |
| C[C@@H]1CN([C@@H](C)CO)C(=O)c2cc(NC(=O)NC3CCCCC3)ccc2O[C@H]1CN(C)Cc1ccc(C(=O)Nc2ccccc2N)cc1 | inactive |
| C[C@H](CO)N1C[C@H](C)[C@@H](CN(C)Cc2ccc3c(c2)OCO3)Oc2ccc(NC(=O)Nc3ccc(C(F)(F)F)cc3)cc2C1=O | inactive |
| CC(C)NC(=O)Nc1ccc2c(c1)C(=O)N([C@H](C)CO)C[C@H](C)[C@@H](CN(C)C(=O)Nc1ccc(F)cc1)OCCCC[C@@H](C)O2 | inactive |
| COc1ccc(S(=O)(=O)N(C)C[C@@H]2Oc3ccc(NC(=O)Cc4ccccc4)cc3CC(=O)N([C@@H](C)CO)C[C@@H]2C)cc1 | inactive |
| C[C@@H]1CN([C@@H](C)CO)C(=O)c2cc(NC(=O)CCN3CCOCC3)ccc2O[C@@H]1CN(C)C(=O)Nc1ccccc1 | inactive |
| C[C@H]1CN([C@@H](C)CO)C(=O)CCCn2cc(nn2)CO[C@@H]1CN(C)C(=O)Nc1cccc(C(F)(F)F)c1 | inactive |
| CS(=O)(=O)N1[C@@H]2c3ccc(-c4cccc(F)c4)c(=O)n3C[C@H]1[C@H](CO)[C@H]2C(=O)N1CCOCC1 | inactive |
| CC(C)[C@H]1CC[C@@H](C)C[C@@H]1NC(=O)c1cccc2ccccc12 | inactive |
| O=C(/C=C/c1cccc(-c2cn(-c3cccc(C(=O)N4CCC5(CC4)C(=O)NCN5c4ccccc4)c3)nn2)c1)NO | inactive |

| SMILES | growth inhibition call |
| --- | --- |
| C[C@@H]1CCCCO[C@H](CN(C)Cc2ccc(C(F)(F)F)cc2)[C@@H](C)CN([C@@H](C)CO)C(=O)c2cc(NS(=O)(=O)c3cn(C)cn3)ccc2O1 | inactive |
| C[C@H](CO)N1C[C@H](C)[C@H](CN(C)CC2CC2)OCCCC[C@H](C)Oc2ccc(NC(=O)Nc3ccc(C(F)(F)F)cc3)cc2C1=O | inactive |
| C[C@H]1CN([C@@H](C)CO)C(=O)Cc2cc(NC(=O)CCCCCC(=O)Nc3ccccc3N)ccc2O[C@@H]1CN(C)C(=O)Nc1ccc(C(F)(F)F)cc1 | inactive |
| C[C@H]1CN([C@@H](C)CO)C(=O)c2cccc(NC(=O)Nc3ccc(C(F)(F)F)cc3)c2O[C@@H]1CN(C)C(=O)NC1CCCCC1 | inactive |
| C[C@H](CO)N1C[C@H](C)[C@H](CN(C)S(=O)(=O)c2cccc(F)c2)Oc2ncc(C#CCN(C)C)cc2C1=O | inactive |
| O=C(C[C@@H]1CC[C@@H]2[C@H](COC[C@H](O)CN2S(=O)(=O)c2ccc(Cl)cc2)O1)NCC1CCCCC1 | inactive |
| C[C@H](CO)N1C[C@H](C)[C@H](CN(C)C(=O)Nc2ccc(C(F)(F)F)cc2)Oc2c(NC(=O)NC3CCCCC3)cccc2C1=O | active |
| O=C1O[C@@H](c2ccccc2)[C@@H](c2ccccc2)N2[C@@H](c3ccc(O)cc3)[C@]3(C(=O)Nc4ccc(C#CC5=CCCCC5)cc43)[C@@H](C(=O)O)[C@H]12 | active |
| C[C@@H]1CN([C@@H](C)CO)C(=O)c2cc(NC(=O)Nc3ccc(C(F)(F)F)cc3)ccc2O[C@@H]1CN(C)C(=O)Nc1ccc2c(c1)OCO2 | inactive |
| CN(C)CC#Cc1cncc(C(=O)NN)c1 | inactive |
| Cc1noc(C)c1S(=O)(=O)N(C)C[C@H]1OCCCC[C@@H](C)Oc2ccc(NC(=O)Nc3ccc(F)cc3)cc2C(=O)N([C@@H](C)CO)C[C@@H]1C | inactive |
| CO/N=C(\C(=O)N[C@@H]1C(=O)N2C(C(=O)O)=C(CSC(=O)c3ccco3)CS[C@H]12)c1csc(N)n1 | active |
| COc1ccc(C2=N[C@H](c3ccc(Cl)cc3)[C@H](c3ccc(Cl)cc3)N2C(=O)N2CCNC(=O)C2)c(OC(C)C)c1 | inactive |
| CN(C)CC(=O)N[C@H]1CC[C@@H](CC(=O)O)O[C@H]1CO | inactive |
| NC1=CC(=O)c2ccccc2C1=O | inactive |
| C[C@H](O)C#Cc1cnc2c(c1)C(=O)N([C@@H](C)CO)C[C@H](C)[C@@H](CN(C)C(=O)Nc1ccc(C(F)(F)F)cc1)O2 | inactive |
| CC(=O)OC1CC2(C)C(CC(O)C3C4(C)CCC(O)C(C)C4CCC32C)C1=C(CCC=C(C)C)C(=O)O (stereo not given) | active |
| C[C@@H]1CN([C@H](C)CO)S(=O)(=O)c2ccc(-c3cccc(C(=O)N(C)C)c3)cc2O[C@H]1CN(C)C(=O)Cc1ccccn1 | inactive |
| C[C@@H]1CN([C@@H](C)CO)C(=O)c2cc(NC(=O)Nc3ccc(C(F)(F)F)cc3)ccc2O[C@@H](C)CCCCO[C@H]1CN(C)S(=O)(=O)c1cn(C)cn1 | inactive |
| C[C@H](CO)N1C[C@H](C)[C@@H](CN(C)C(=O)NC2CCCC2)Oc2cc(Br)ccc2S1(=O)=O | inactive |

| SMILES | growth inhibition call |
| --- | --- |
| COc1ccc([C@@H](NC(=O)C2CCN(CCOc3ccc(Cl)cc3Cl)CC2)c2ccccn2)cc1 | inactive |
| NNCCc1ccccc1.O=S(=O)(O)O | inactive |
| CON=C(C(=O)NC1C(=O)N2C(C(=O)OCOC(=O)C(C)(C)C)=C(C=Cc3scnc3C)CSC12)c1csc(N)n1 (stereo not given) | active |
| CO[C@@H]1CN(C)C(=O)c2cc(NC(=O)C3CC3)ccc2OC[C@@H](C)N(C(=O)Nc2ccc(C(F)(F)F)cc2)C[C@H]1C | inactive |
| C[C@@H]1CN([C@@H](C)CO)C(=O)Cc2cc(NC(=O)NC3CCCCC3)ccc2O[C@H]1CN(C)S(C)(=O)=O | inactive |
| CO[C@@H]1CN(C)C(=O)c2ccc(NC(=O)Nc3cccc(F)c3)cc2OC[C@H](C)N(C(=O)Nc2c(C)noc2C)C[C@H]1C | inactive |
| Oc1c(Cl)cc(Cl)cc1Sc1cc(Cl)cc(Cl)c1O | inactive |
| C[C@@H]1CN([C@H](C)CO)C(=O)Cc2cc(NS(=O)(=O)c3cn(C)cn3)ccc2O[C@H]1CN(C)S(=O)(=O)c1ccccc1 | inactive |
| CCCNC(=O)N1C[C@@H](O)COC[C@H]2O[C@H](CC(=O)NCCCN3CCOCC3)CC[C@@H]21 | inactive |
| O=c1c2ccccc2oc2ccccc12 | inactive |
| C[C@@H]1CCCCO[C@@H](CN(C)C(=O)NC2CCCCC2)[C@H](C)CN([C@H](C)CO)C(=O)c2cc(NS(=O)(=O)c3cccs3)ccc2O1 | inactive |
| C[C@H]1CCCCO[C@H](CN(C)CC2CCCCC2)[C@@H](C)CN([C@@H](C)CO)C(=O)c2cc(NC(=O)CCC(F)(F)F)ccc2O1 | inactive |
| CCCC(=O)Nc1ccc2c(c1)OC[C@@H](C)N(C(=O)Cc1cccnc1)C[C@@H](C)[C@H](OC)CN(C)C2=O | inactive |
| C[C@@H]1CN([C@H](C)CO)C(=O)c2cccc(NC(=O)C3CCCCC3)c2O[C@H]1CN(C)C(=O)Nc1ccc(C(F)(F)F)cc1 | inactive |
| NCC[C@H](O)C(=O)N[C@@H]1C[C@H](N)[C@@H](O[C@H]2O[C@H](CN)[C@@H](O)[C@H](O)[C@H]2O)[C@H](O)[C@H]1O[C@H]1O[C@H](CO)[C@@H](O)[C@H](N)[C@H]1O | active |
| COc1ccc(NC(=O)Nc2ccc3c(c2)C(=O)N([C@@H](C)CO)C[C@@H](C)[C@@H](CN(C)Cc2ccc(Oc4ccccc4)cc2)O3)cc1 | inactive |
| Cc1ccc(S(=O)(=O)N(c2cccc(-n3cc(CCC(=O)NO)nn3)c2)S(=O)(=O)c2ccc(C)cc2)cc1 | active |
| NC[C@@H]1O[C@H](C23CC4CC(CC(C4)C2)C3)Cc2c1ccc(O)c2O | active |
| COc1ccc(S(=O)(=O)Nc2ccc3c(c2)C(=O)N([C@H](C)CO)C[C@H](C)[C@@H](CN(C)Cc2ccc(C(=O)O)cc2)OCCCC[C@@H](C)O3)cc1 | inactive |
| Cc1ccc(S(=O)(=O)N(C)C[C@@H]2Oc3ccc(NC(=O)CCN4CCOCC4)cc3CC(=O)N([C@@H](C)CO)C[C@@H]2C)cc1 | inactive |
